Columns and labels:
[1] = target: T1, Testis-specific serine/threonine-protein kinase 1 (Homo sapiens) (UniProt Q9BXA7); conditions: at 1 µM
T1 sequence (whole entry): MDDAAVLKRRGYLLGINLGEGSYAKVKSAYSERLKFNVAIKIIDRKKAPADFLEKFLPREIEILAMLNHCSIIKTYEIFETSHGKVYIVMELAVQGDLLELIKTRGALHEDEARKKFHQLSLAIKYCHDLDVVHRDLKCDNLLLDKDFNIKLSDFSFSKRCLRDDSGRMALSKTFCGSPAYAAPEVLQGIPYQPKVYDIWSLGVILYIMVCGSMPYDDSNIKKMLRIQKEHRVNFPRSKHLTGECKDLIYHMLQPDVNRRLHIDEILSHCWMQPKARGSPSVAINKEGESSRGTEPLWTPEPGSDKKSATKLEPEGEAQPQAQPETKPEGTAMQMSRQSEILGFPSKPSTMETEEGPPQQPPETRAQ

[2] = target: T1, Testis-specific serine/threonine-protein kinase 1 (Homo sapiens); conditions: at 10 µM
[3] = target: T2, Testis-specific serine/threonine-protein kinase 2 (Homo sapiens) (UniProt Q96PF2); conditions: at 10 µM
T2 sequence (whole entry): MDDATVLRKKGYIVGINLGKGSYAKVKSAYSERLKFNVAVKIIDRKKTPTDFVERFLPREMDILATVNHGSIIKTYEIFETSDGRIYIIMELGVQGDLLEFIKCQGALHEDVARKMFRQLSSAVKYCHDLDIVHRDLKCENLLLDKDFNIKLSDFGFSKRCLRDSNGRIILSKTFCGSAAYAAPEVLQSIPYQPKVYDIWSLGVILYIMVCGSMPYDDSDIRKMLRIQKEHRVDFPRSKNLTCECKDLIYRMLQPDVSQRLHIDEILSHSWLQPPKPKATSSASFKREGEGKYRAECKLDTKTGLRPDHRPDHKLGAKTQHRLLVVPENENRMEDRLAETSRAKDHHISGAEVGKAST

[4] = target: T3, Tyrosine-protein kinase Tec (Homo sapiens) (UniProt P42680); conditions: at 1 µM
T3 sequence (whole entry): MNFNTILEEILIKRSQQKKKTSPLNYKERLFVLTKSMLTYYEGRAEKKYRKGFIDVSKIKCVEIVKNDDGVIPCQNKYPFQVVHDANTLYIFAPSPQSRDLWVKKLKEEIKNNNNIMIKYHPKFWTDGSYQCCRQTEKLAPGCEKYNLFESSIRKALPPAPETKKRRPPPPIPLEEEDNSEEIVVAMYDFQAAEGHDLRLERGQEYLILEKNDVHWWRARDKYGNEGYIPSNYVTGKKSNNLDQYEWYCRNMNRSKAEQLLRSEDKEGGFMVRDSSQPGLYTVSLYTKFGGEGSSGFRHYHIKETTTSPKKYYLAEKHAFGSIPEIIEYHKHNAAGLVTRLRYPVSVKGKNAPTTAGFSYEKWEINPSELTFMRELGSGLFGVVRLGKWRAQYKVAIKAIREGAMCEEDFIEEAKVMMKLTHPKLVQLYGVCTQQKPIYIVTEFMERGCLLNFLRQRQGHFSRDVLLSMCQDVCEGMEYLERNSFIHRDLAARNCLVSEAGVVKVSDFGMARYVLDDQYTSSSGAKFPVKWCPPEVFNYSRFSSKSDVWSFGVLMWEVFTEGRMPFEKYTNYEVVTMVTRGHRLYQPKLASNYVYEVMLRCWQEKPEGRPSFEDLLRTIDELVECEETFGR

[5] = target: T3, Tyrosine-protein kinase Tec (Homo sapiens); conditions: at 10 µM
[6] = target: Angiopoietin-1 receptor (Homo sapiens) (UniProt Q02763); conditions: at 1 µM
[7] = target: Angiopoietin-1 receptor (Homo sapiens) (UniProt Q02763); conditions: at 10 µM
[8] = target: High affinity nerve growth factor receptor (Homo sapiens) (UniProt P04629); conditions: at 1 µM
[9] = target: High affinity nerve growth factor receptor (Homo sapiens) (UniProt P04629); conditions: at 10 µM
[10] = target: T4, Tyrosine-protein kinase TXK (Homo sapiens) (UniProt P42681); conditions: at 1 µM
T4 sequence (whole entry): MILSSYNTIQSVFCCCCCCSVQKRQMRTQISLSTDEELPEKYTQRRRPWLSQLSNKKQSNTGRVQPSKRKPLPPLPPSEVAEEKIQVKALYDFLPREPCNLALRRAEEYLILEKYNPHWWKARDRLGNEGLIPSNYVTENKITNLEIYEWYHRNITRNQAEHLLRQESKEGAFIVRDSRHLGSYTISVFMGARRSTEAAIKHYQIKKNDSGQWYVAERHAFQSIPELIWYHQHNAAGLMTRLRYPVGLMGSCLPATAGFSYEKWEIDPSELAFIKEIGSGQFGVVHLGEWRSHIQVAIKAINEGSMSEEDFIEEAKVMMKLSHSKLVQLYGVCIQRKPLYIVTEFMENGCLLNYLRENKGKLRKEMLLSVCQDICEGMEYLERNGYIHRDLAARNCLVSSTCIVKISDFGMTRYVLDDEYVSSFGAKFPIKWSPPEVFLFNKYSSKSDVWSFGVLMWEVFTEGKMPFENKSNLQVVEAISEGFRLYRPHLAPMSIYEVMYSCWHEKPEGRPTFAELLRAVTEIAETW

[11] = target: T4, Tyrosine-protein kinase TXK (Homo sapiens); conditions: at 10 µM
[12] = target: T5, Serine/threonine-protein kinase ULK3 (Homo sapiens) (UniProt Q6PHR2); conditions: at 1 µM
T5 sequence (whole entry): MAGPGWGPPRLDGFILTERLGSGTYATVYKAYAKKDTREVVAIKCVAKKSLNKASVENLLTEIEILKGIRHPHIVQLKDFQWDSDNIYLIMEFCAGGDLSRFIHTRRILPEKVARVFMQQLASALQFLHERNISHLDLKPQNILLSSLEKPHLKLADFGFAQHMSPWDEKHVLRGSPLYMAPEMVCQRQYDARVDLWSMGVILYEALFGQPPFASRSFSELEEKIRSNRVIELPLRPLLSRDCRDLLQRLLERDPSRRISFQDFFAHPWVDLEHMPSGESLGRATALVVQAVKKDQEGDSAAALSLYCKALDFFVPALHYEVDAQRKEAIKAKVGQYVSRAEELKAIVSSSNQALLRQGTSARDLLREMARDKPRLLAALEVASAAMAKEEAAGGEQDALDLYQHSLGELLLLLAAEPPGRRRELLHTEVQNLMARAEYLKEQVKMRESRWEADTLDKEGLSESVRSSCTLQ

[13] = target: T5, Serine/threonine-protein kinase ULK3 (Homo sapiens); conditions: at 10 µM
[14] = target: Serine/threonine-protein kinase WNK2 (Homo sapiens) (UniProt Q9Y3S1); conditions: at 1 µM;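 also: residual WNK2 kinase activity expressed as percent of uninhibited control, assayed in MOPS buffer at pH 7.0 containing EDTA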
[15] = target: BDNF/NT-3 growth factors receptor (Homo sapiens) (UniProt Q16620); conditions: at 1 µM
[16] = target: BDNF/NT-3 growth factors receptor (Homo sapiens) (UniProt Q16620); conditions: at 10 µM
[17] = target: T6, Serine/threonine-protein kinase ULK2 (Homo sapiens) (UniProt Q8IYT8); conditions: at 1 µM
T6 sequence (whole entry): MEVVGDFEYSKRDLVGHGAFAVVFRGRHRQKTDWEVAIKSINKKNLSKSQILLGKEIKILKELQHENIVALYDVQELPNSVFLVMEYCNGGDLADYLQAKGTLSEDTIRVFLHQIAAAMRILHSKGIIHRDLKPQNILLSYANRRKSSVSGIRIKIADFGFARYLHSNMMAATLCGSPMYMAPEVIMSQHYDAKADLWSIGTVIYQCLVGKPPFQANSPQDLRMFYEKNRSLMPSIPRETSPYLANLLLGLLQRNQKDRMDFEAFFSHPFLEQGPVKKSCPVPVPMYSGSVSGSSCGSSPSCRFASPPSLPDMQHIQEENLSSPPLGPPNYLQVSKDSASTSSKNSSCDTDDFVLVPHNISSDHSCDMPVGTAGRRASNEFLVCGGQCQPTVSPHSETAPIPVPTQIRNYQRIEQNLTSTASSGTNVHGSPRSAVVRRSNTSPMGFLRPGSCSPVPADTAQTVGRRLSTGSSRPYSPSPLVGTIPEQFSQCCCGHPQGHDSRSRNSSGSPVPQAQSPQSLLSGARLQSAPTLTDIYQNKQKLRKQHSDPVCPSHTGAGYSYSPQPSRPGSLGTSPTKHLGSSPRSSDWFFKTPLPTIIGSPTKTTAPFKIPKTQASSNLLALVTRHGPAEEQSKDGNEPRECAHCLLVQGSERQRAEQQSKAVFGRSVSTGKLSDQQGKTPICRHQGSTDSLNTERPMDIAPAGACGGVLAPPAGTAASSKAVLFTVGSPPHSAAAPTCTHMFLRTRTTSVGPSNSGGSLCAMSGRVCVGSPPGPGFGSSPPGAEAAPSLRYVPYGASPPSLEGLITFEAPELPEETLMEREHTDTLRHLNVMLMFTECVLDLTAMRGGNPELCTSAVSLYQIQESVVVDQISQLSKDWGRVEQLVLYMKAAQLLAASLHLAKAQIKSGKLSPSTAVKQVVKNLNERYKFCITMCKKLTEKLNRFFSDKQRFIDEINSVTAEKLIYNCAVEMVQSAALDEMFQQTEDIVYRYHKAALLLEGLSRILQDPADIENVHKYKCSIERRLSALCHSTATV

[18] = target: T6, Serine/threonine-protein kinase ULK2 (Homo sapiens); conditions: at 10 µM
[19] = target: Serine/threonine-protein kinase VRK2 (Homo sapiens) (UniProt Q86Y07); conditions: at 1 µM
[20] = target: Serine/threonine-protein kinase VRK2 (Homo sapiens) (UniProt Q86Y07); conditions: at 10 µM

Angiopoietin-1 receptor (Homo sapiens), sequence (Q02763 whole entry): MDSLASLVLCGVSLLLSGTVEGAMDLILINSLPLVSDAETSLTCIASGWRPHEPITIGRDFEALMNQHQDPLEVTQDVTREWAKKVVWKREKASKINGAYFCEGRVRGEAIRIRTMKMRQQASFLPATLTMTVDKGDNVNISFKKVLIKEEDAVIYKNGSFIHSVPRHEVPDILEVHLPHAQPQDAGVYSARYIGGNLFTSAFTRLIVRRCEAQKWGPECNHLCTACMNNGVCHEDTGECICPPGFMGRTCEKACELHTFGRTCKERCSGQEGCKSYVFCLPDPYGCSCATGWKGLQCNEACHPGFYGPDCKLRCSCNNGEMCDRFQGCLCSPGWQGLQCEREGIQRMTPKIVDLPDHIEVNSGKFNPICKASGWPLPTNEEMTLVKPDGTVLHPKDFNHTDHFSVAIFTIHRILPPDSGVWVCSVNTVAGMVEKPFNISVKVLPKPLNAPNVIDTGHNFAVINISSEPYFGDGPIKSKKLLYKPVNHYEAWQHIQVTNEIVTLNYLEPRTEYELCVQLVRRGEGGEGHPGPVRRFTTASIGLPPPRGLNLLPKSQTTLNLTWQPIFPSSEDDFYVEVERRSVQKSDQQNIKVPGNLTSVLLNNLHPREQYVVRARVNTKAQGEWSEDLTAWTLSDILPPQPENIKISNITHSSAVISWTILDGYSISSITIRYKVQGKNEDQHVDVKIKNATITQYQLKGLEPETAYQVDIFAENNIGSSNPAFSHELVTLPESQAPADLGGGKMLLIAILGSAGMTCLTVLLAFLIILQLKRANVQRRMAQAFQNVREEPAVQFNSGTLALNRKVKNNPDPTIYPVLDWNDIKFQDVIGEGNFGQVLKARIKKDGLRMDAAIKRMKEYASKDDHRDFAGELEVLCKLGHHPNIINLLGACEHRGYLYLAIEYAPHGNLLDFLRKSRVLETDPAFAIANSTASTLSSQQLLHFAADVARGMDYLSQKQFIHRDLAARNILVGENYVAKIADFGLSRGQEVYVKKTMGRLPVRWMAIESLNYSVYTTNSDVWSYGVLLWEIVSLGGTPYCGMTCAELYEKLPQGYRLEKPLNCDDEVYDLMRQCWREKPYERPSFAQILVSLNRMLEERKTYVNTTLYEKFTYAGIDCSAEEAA
BDNF/NT-3 growth factors receptor (Homo sapiens), sequence (Q16620 32-822 limits assumed): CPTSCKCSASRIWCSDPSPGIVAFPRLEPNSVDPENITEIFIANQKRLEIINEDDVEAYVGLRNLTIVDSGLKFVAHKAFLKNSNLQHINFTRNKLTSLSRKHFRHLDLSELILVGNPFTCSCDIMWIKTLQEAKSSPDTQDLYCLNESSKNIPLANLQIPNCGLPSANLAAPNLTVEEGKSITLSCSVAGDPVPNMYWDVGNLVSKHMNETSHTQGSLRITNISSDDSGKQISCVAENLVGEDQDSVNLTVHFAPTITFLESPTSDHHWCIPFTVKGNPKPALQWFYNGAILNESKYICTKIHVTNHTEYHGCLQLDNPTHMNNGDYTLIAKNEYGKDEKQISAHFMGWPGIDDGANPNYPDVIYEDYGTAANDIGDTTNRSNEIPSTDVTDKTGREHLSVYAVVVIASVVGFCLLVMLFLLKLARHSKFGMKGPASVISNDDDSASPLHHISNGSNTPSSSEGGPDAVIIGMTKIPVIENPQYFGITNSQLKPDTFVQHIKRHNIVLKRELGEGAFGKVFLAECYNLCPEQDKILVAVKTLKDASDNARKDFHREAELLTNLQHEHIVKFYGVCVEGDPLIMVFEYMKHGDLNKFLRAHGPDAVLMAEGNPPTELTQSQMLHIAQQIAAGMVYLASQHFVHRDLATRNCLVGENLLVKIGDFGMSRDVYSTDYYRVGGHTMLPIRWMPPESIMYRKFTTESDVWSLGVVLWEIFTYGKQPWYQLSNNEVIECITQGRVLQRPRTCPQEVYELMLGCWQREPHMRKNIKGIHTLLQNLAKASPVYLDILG
Serine/threonine-protein kinase VRK2 (Homo sapiens), sequence (Q86Y07 whole entry): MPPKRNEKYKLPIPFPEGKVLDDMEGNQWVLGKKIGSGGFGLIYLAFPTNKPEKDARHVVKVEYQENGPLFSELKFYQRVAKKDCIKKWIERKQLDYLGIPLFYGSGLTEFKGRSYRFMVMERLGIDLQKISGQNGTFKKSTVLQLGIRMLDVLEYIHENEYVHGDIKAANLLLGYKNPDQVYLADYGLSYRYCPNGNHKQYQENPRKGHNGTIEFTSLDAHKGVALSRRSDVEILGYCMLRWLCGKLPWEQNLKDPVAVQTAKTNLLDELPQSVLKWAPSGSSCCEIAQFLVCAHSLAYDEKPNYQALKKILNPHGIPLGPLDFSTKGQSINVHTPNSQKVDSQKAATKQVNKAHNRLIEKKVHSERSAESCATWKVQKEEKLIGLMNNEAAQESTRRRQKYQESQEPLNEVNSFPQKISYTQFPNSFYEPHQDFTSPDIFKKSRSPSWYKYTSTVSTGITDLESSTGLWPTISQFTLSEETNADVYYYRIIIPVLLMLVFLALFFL
Serine/threonine-protein kinase WNK2 (Homo sapiens), sequence (Q9Y3S1 whole entry): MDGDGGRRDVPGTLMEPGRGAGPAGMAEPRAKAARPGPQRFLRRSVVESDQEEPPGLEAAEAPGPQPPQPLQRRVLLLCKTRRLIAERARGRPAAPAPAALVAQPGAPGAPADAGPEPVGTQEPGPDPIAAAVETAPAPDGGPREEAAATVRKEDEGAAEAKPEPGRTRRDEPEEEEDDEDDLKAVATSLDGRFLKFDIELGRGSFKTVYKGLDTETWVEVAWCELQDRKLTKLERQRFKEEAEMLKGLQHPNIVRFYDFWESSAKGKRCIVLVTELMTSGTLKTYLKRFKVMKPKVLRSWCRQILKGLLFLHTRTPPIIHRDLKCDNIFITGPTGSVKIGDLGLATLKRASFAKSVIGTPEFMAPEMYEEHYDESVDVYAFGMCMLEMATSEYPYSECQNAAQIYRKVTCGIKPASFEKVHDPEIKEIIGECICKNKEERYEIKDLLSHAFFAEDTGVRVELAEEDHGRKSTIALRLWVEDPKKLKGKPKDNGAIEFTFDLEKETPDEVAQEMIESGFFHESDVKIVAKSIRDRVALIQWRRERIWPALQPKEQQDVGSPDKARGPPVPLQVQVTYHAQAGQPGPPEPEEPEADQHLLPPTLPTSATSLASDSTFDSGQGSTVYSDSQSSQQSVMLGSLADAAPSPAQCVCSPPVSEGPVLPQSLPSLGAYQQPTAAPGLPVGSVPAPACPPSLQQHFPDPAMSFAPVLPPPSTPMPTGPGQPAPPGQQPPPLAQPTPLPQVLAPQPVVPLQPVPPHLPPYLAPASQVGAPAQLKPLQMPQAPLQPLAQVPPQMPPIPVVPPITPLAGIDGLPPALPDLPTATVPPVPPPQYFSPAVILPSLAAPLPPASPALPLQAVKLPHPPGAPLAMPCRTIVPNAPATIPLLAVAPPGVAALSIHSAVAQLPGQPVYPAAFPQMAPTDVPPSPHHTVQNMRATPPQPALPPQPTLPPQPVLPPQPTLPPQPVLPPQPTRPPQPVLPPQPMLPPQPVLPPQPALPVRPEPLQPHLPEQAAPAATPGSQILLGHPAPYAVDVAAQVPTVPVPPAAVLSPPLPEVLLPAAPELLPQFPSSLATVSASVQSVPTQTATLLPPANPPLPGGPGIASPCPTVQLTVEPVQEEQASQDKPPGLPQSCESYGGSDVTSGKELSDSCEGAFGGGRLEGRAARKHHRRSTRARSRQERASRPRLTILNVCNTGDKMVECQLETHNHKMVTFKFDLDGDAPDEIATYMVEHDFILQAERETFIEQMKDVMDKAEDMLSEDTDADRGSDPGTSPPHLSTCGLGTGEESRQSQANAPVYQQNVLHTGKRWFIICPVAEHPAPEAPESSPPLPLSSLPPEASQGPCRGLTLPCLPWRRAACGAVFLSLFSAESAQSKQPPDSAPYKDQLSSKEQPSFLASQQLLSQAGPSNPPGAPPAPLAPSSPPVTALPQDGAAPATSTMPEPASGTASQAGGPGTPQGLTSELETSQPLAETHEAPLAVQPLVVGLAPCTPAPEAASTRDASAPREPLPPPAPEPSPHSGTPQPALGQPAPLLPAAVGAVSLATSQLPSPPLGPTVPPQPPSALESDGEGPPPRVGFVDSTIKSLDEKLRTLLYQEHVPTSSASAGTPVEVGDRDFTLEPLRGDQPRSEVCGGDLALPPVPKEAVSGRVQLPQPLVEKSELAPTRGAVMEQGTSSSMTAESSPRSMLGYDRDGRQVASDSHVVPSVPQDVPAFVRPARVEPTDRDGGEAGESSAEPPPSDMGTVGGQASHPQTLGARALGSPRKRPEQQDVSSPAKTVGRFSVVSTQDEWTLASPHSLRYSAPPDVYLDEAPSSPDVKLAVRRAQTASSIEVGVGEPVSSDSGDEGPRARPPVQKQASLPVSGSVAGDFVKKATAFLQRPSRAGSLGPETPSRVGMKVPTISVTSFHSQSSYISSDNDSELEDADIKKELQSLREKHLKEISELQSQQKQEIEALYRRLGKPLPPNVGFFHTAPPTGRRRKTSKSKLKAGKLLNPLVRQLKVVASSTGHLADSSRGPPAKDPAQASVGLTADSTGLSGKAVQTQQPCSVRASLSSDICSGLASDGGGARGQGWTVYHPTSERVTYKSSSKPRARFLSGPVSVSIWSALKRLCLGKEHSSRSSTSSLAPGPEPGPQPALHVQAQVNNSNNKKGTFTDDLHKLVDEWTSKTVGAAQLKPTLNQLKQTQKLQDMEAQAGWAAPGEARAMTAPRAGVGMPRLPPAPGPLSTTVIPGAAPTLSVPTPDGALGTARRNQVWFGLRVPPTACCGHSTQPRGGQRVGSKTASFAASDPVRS

SMILES	residual activity [1] [%]	residual activity [2] [%]	residual activity [3] [%]	residual activity [4] [%]	residual activity [5] [%]	residual activity [6] [%]	residual activity [7] [%]	residual activity [8] [%]	residual activity [9] [%]	residual activity [10] [%]	residual activity [11] [%]	residual activity [12] [%]	residual activity [13] [%]	residual activity [14]	residual activity [15] [%]	residual activity [16] [%]	residual activity [17] [%]	residual activity [18] [%]	residual activity [19]	residual activity [20] [%]
CC(C)[C@H](CO)Nc1nc(Nc2cc(N)cc(Cl)c2)c2ncn(C(C)C)c2n1	86	66	90	61	13	100	52	5	0	63	17	41	8	87% (inactive)	–	–	–	–	–	–
COc1cc2nccc(Oc3ccc(NC(=S)NC(=O)c4ccccc4C)cc3)c2cc1OC	93	76	81	79	36	33	13	44	-1	88	37	99	76	76% (inactive)	54	25	101	93	93% (inactive)	90
O=C(CCCc1ccc(-c2ccccc2F)cc1)Nc1ccc(O)cc1	103	99	–	93	79	83	96	102	54	99	89	101	95	104% (inactive)	93	100	112	98	102% (inactive)	96
O=C1Cc2c([nH]c3ccc(Br)cc23)-c2ccccc2N1	87	49	76	92	55	–	–	–	–	–	–	–	–	93% (inactive)	–	66	–	–	99% (inactive)	90
COc1cc2c(cc1OC)-c1n[nH]c(Nc3cccc(F)c3)c1C2	77	68	–	63	18	–	74	69	6	64	20	98	72	78% (inactive)	56	31	–	–	–	–
Cn1sc(=O)n(Cc2ccccc2)c1=O	63	80	84	97	75	–	–	81	68	83	88	92	92	96% (inactive)	–	–	90	93	98% (inactive)	90
O=C1NC(=O)C(c2c[nH]c3ccccc23)=C1c1c[nH]c2ccccc12	–	–	–	–	–	–	–	58	8	–	–	–	–	–	29	24	–	–	–	75
O=C(c1ccccc1)c1ccc(N2CCOCC2)cc1O	–	–	99	96	77	–	80	76	71	82	70	–	92	115% (inactive)	131	113	–	94	98% (inactive)	94
NC(=O)c1ccc(-c2nc(-c3ccc4c(c3)OCCO4)c(-c3ccccn3)[nH]2)cc1	–	–	63	96	91	–	72	95	82	90	94	–	–	–	96	68	–	–	118% (inactive)	98
COc1cc2nccc(Oc3ccc(NC(=O)Nc4cc(C)on4)c(Cl)c3)c2cc1OC	–	–	–	–	–	–	–	2	0	98	45	–	–	100% (inactive)	42	-10	97	99	103% (inactive)	–
O=C(Nc1nc2ccccc2n1CCN1CCOCC1)c1cccc([N+](=O)[O-])c1	–	–	87	–	–	80	40	20	29	104	77	103	83	–	46	15	–	–	–	–
O=C(Nc1ccc(Cl)cc1)c1ccccc1NCc1ccncc1	–	–	–	–	–	–	79	–	–	–	–	–	–	–	117	99	102	–	–	–
COc1ccc(COc2ccc(Cc3cnc(N)nc3N)cc2OC)cc1	–	–	–	100	81	–	–	49	4	–	68	–	–	–	55	-12	–	–	–	–
COc1cc2ncnc(Nc3cccc(Cl)c3)c2cc1OC	–	80	–	–	43	111	83	88	55	87	49	102	79	–	50	61	104	100	102% (inactive)	74
NC(=O)c1cccc(-c2cc(Nc3ccc(OC(F)(F)F)cc3)ncn2)c1	–	–	–	–	–	–	–	–	65	–	–	100	93	124% (inactive)	–	–	–	–	–	–
CSc1nc(-c2ccc(F)cc2)c(-c2ccnc(NC(C)c3ccccc3)c2)[nH]1 (stereo unspecified)	–	–	101	–	63	91	41	–	39	86	86	–	–	–	3	1	–	–	–	93
COc1ccc2c(c1)c(C1=C(c3c[nH]c4ccccc34)C(=O)NC1=O)cn2CCCN(C)C	–	–	–	–	63	99	36	72	35	–	73	100	59	107% (inactive)	77	43	101	82	102% (inactive)	69
